# DNMT1 block – blocks human DNA methyltransferase DNMT1 | P26358 | actives 0.83% (n = 360,000) | inhibition (reported as % activation of signal), % at 10 µM | DNMT1 molecular beacon, Hinp1I cleavage, fluorescence; in the data active = inhibition above about 50%
# LEDGF integ inh – blocks HIV-1 LEDGF/p75-dependent DNA integration. TR-FRET IN-LEDGF/p75 DNA integration, Eu/Cy5. inhibition, % at 3.7 µM. actives 0.64% (n = 370,000). AID 743269;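 active = inhibition above the screen-wide mean plus 3 SD, cut at about 13% in these data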;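 also: signal is the Cy5 over europium emission ratio at 671 and 618 nm; 0% = plate median of compound wells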
# PG9 binder – PG9 antibody binding by small molecule | actives 0.43% (n = 360,000) | AID 624416 | inhibition, % at 6.7 µM | TR-FRET gp120-PG9 antibody binding; in the data active = inhibition above about 8.5%
# MBD2 inh – blocks human MBD2 binding to methylated DNA; Q9UBB5; TR-FRET, MBD2 binding to methylated oligonucleotide; inhibition, % at 4.4 µM; actives 0.31% (n = 370,000); AID 686964; in the data active = inhibition above about 13%
# Target sequence (Q9UBB5 whole entry, looked up): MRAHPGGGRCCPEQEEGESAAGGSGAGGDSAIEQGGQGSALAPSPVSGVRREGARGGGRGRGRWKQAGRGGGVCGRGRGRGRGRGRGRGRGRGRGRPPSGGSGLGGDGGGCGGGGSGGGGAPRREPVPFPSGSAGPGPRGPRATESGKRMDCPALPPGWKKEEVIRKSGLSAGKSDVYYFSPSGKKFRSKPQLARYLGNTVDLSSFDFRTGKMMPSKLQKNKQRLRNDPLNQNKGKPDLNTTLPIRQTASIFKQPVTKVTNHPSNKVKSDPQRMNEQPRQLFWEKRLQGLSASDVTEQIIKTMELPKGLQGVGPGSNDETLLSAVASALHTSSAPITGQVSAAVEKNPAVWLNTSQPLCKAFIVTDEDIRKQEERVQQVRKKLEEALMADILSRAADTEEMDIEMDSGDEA
# rCAG RNA binder – molecules binding r(CAG) RNA repeats | actives 1.3% (n = 370,000) | r(CAG) RNA repeat, TO-PRO-1 dye displacement fluorescence | inhibition, % at 3 µM;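 active = inhibition above the plate cutoff, the mean of all test compounds on that plate plus 3 SD, cut at about 35% in these data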;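 also: 0% = DMSO alone and 100% = 100 µM mitoxantrone as full dye displacement; higher means more dye released from RNA so lower well fluorescence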
# UHRF1 MBD2 ctr – human UHRF1 methylated DNA binding inhibitors | Q96T88 | UHRF1 binding to methylated oligo, TR-FRET | inhibition, % at 4.4 µM | actives 0.75% (n = 370,000) | AID 687016; in the data active = inhibition above about 21%;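 also: UHRF1 SRA domain binding a hemimethylated CpG hairpin DNA probe; 0% = median of test compound wells and 100% = reference inhibitor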
# rCAG binder conf – r(CAG) RNA repeat binding, confirmation. shares compounds with rCAG RNA binder. TO-PRO-1 dye displacement fluorescence. inhibition, % at 3 µM. actives 70% (n = 4,300);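 active = inhibition above a per-plate cutoff, the mean inhibition of sample wells plus 3 SD, cut at about 35% in these data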;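 also: loss of TO-PRO-1 fluorescence as compound displaces dye from 1x1 AA loop RNA; 0% = DMSO only wells and 100% = 100 µM mitoxantrone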
# dCAG dye counter – disrupts DNA CAG TO-PRO-1 complex, flagging rCAG hits | shares compounds with rCAG RNA binder | d(CAG) DNA oligo TO-PRO-1 dye displacement, fluorescence | inhibition, % at 3 µM | actives 94% (n = 4,300);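 active = inhibition above its plate's cutoff, the mean test-well inhibition plus 3 SD, cut at about 4.8% in these data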;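 also: 0% = DNA dye mix with DMSO and 100% = 100 µM mitoxantrone; hits displace the dye from DNA and so lower well fluorescence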
# The depositor's hits bear a star; nt = not tested or not shown. The list is not random: actives were taken first. Their share in the collection is about 3.5%.
SMILES,DNMT1 block,LEDGF integ inh,PG9 binder,MBD2 inh,rCAG RNA binder,UHRF1 MBD2 ctr,rCAG binder conf,dCAG dye counter
COc1c(CC=C(C)C)cc(C2CC(=O)c3c(O)cc(O)cc3O2)cc1CC=C(C)C (stereo unspecified),-28.7,-2.2,-2.4,2.9,32.0,0.1,nt,nt
Cc1ccc(NC(=O)c2ccccc2NS(=O)(=O)c2ccc(Cl)s2)cc1S(=O)(=O)N1CCOCC1,-30.4,2.7,-0.9,1.9,86.6*,-0.8,90.1*,68.9*
O=C(CC(C(=O)O)c1ccc(Cl)cc1Cl)c1ccc(Cl)cc1 (stereo unspecified),2.9,4.3,-1.0,-0.5,40.5*,3.0,21.1,3.6
COc1ccc(CNC(=O)CN(C(=O)c2snc(C(N)=O)c2N)c2ccc(F)cc2)cc1,0.3,4.3,-1.8,1.4,1.9,1.0,nt,nt
CCOc1ccc(S(=O)(=O)Nc2cc(NS(=O)(=O)c3ccc(OCC)cc3)cc(C(=O)O)c2)cc1,32.2,-2.2,2.0,4.0,58.4*,0.6,60.2*,24.5*
CCOc1cc(/C=C2/C(=O)NN(c3cccc(Cl)c3)C2=O)ccc1O,1.7,-1.7,-5.8,-1.3,46.5*,3.8,22.6,7.5*
Cc1ccc2c(c1)c(Sc1ccccc1)c(CC(=O)O)n2C,-4.7,7.1,-0.4,-4.1,34.9*,1.9,26.3,5.2*
CCOC(=O)c1c(-c2ccc(F)cc2)csc1NC(=O)C1CC=CCC1C(=O)O (stereo unspecified),6.2,-0.8,0.9,-6.0,33.6,-1.9,nt,nt
CC(c1ccc(NC(=O)OC(C)(C)C)cc1)c1cn(C)c2ccccc12 (stereo unspecified),nt,-1.6,nt,-8.2,0.1,1.0,nt,nt
CCOc1ccc(Oc2ccc(NS(=O)(=O)c3ccc(CCC(=O)O)cc3)cc2)cc1,-0.6,-3.3,0.2,3.0,42.8*,0.1,38.3*,10.7*
CCCCNS(=O)(=O)CC1NCc2ccc(C)cc21 (stereo unspecified),nt,-3.8,nt,-5.4,6.2,-4.9,nt,nt
O=C(O)CC1S/C(=N/N=C/C=C/c2ccccc2[N+](=O)[O-])NC1=O (stereo unspecified),4.2,-2.1,-1.6,-0.1,4.3,0.7,nt,nt
COc1cc(/C=C2/C(=O)NN(c3cccc(Cl)c3)C2=O)cc(OC)c1O,-2.9,-0.8,-15.8,0.6,49.9*,-0.7,13.5,6.8*
O=C(O)CN1C(=O)/C(=C/c2ccccc2Cl)Oc2ccccc21,-2.0,3.1,0.5,4.2,39.4*,3.0,35.4*,7.3*
Cc1ccc(-n2c(-c3ccccc3)cc(/C=N/NC(=O)CC#N)c2-c2ccccc2)cc1,nt,1.3,0.1,2.8,-3.6,8.2,nt,nt
Cc1ccc(-c2cc(C(F)(F)F)c(C#N)c(SCC(=O)O)n2)cc1,-2.4,3.1,-3.1,-2.1,47.8*,-3.8,24.4,5.0*
O=C(O)c1ccccc1-n1ncc2c1/C(=C/c1ccc(Cl)cc1)CC2,nt,-0.9,-1.7,4.8,38.2*,4.6,34.2,10.6*
Clc1ccc(-c2nc3ccc(Br)cn3c2Cc2cccc(Cl)c2)cc1,8.2,-0.5,4.7,-6.1,37.6*,-4.0,32.5,9.2*
O=C(Nc1ccccc1)Nc1nnc(Cc2ccc(F)cc2)s1,0.8,-3.0,-1.1,3.6,35.8*,1.2,10.8,12.3*
COc1ccccc1N=c1oc2cc(O)ccc2cc1C(N)=O,-1.3,-0.3,-0.8,-1.0,40.0*,-3.5,5.9,2.0
CC1CCCC(C)N1C(=S)NCc1ccco1 (stereo unspecified),-1.8,1.6,-1.3,-2.0,1.0,0.0,nt,nt
CCc1nnc(NS(=O)(=O)c2ccc(NC(=O)c3ccc(Cl)cc3)cc2)s1,-3.5,-8.1,-2.9,0.8,42.7*,-0.4,33.0,9.1*
c1ccc(CN2CCN(c3nc(-c4ccccn4)nc4ccccc34)CC2)cc1,12.2,2.0,-2.3,-4.6,-5.9,-4.5,nt,nt
COc1cc(CN2CCc3ccccc3C2)cc([N+](=O)[O-])c1O,1.5,0.8,-1.2,-3.7,0.4,0.1,nt,nt
CN(CCCOC(=O)c1cc2ccccc2o1)C1CN(Cc2cn(Cc3ccc([N+](=O)[O-])cc3)nn2)S(=O)(=O)C1 (stereo unspecified),nt,6.1,nt,-3.4,2.2,2.6,nt,nt
SMILES,DNMT1 block,LEDGF integ inh,PG9 binder,MBD2 inh,rCAG RNA binder,UHRF1 MBD2 ctr,rCAG binder conf,dCAG dye counter
CC(C)(C)c1ccc(S(=O)(=O)NC(=O)C2(C)CCN2C(=O)c2cccc3ccccc23)cc1 (stereo unspecified),1.2,1.3,0.1,-1.3,57.0*,2.7,52.1*,16.2*
COc1ccc(-c2cc(-c3ccc(Cl)cc3)c(C#N)c(SCC(=O)O)n2)cc1,10.7,6.3,2.2,-1.8,79.7*,0.1,84.9*,55.1*
COc1ccc(-c2nc3c(c(SCC(=O)Nc4cccc(O)c4)n2)Cc2c(CO)cnc(C)c2O3)cc1,-12.8,13.6*,-2.7,1.4,57.8*,-0.6,25.2,15.8*
CCCOc1ccc(C2C3=C(Nc4nc(N)[nH]c(=O)c42)c2ccccc2C3=O)cc1 (stereo unspecified),0.9,-3.6,-0.1,-5.3,70.8*,3.5,57.2*,37.1*
CCc1ccc(/C=C2\SC(=S)N(CCC(=O)Nc3cc(C)on3)C2=O)cc1,42.7,0.1,-1.1,-0.7,0.8,-3.6,nt,nt
COc1ccc(Cl)cc1NC(=O)CSc1sc2c(O)cc(=O)[nH]c2c1C#N,11.6,7.0,-2.5,2.0,55.5*,2.3,31.4,15.8*
Cc1cn([C@H]2C[C@H](O)[C@@H](CNCc3ccc(-c4cc(Cl)ccc4C(F)(F)F)o3)O2)c(=O)[nH]c1=O,-1.1,1.0,0.9,-3.1,1.1,-0.5,nt,nt
CCOc1cc(/C=C(/NC(C)=O)C(=O)O)cc(Cl)c1OCc1cccc(Br)c1,1.1,0.1,1.0,1.2,44.0*,5.5,32.8,5.5*
COc1ccc(-c2c(C(C)=O)c(C)nc3sc4c(=N)n(N)cnc4c23)cc1,2.3,0.9,-0.5,0.0,6.4,1.4,nt,nt
CCc1nnc(NS(=O)(=O)c2ccc(NC(=O)c3cccc(OC)c3)cc2)s1,-1.4,-1.9,0.5,-0.1,38.8*,0.6,27.1,5.5*
CN(CCOC(=O)c1cc2ccccc2o1)C1CN(Cc2cn(Cc3cccc(F)c3)nn2)S(=O)(=O)C1 (stereo unspecified),nt,-0.2,nt,3.8,2.3,5.6,nt,nt
Cc1nnc(SCC(=O)NCc2ccco2)[nH]c1=O,19.6,0.5,-0.3,1.3,5.5,0.5,nt,nt

# Screening results as filed in PubChem.
